In PubChem BioAssay AID651814 (National Center for Advancing Translational Sciences (NCATS), 2012):
In all, about 2,100 compounds went through this assay and about 590 (28%) were called active. Another 42% or so got no clear call; they are omitted. Calls follow the shape of the dose curve; as a rule, active = well fitted inhibition curve with a large enough effect; inconclusive = small, poorly fitted or top-dose-only effect; inactive = flat fitted curve, though single readings scatter. This is one part of the list.

Target: DNA dC->dU-editing enzyme APOBEC-3F (Homo sapiens) (UniProt Q8IUX4)
Sequence (Q8IUX4 whole entry, looked up): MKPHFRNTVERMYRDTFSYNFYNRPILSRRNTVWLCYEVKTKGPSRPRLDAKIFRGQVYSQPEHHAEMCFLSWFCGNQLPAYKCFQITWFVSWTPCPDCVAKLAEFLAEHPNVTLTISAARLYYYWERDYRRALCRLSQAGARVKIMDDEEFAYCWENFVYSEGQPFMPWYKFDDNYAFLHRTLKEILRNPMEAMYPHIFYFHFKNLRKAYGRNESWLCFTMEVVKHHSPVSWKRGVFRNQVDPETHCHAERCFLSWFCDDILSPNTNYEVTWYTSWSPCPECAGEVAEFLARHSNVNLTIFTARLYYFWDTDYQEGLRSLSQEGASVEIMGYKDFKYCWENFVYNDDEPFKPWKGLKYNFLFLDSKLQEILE
Assay: qHTS for inhibitors of Vif-A3F interactions: Cherry picks; also: nearly all actives have a fitted effect of over 70% in size;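 as to max response: % of control where 0% means no effect; active compounds raise eYFP fluorescence by blocking Vif-driven A3F loss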
Details: HeLa A3F-eYFP + Vif (tagged APOBEC3F with the HIV-1 protein that degrades it), eYFP fluorescence, 24 h
Summary of the method: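 Read-out: yellow fluorescence (ex 488 nm, em 500-530 nm) by laser-scanning cytometer after 24 h compound exposure, several concentrations, at 37 deg C. Cells: HeLa line stably co-expressing Vif and C-terminally eYFP-tagged A3F; MG132 served as positive control.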
Potency is read from the fitted curve at half-maximal effect.

SMILES	max response	Potency
Cc1cccc(C)c1Nc1nc2ccccc2nc1NS(=O)(=O)c1ccccc1	-12.4% (inactive)	–
CN1C2CCC1/C(=C/c1cccn1C)C(=O)/C2=C\c1cccn1C	–	16.4 µM (active)
COCCNC(=S)N/N=C(\C)c1ccc(OC(F)F)cc1	0.658% (inactive)	–
NC(=O)c1c(NC(=O)c2ccccc2)sc2c1CCN(Cc1ccccc1)C2	–	14 µM (active)
C=CCN1C(=O)/C(=C2/Sc3ccc(OC)cc3N2C)SC1=Nc1cccc(O)c1	–	20.6 µM (active)
CC(=O)Nc1cccc(-c2ccnc3c2CC(C)(C(=O)NCc2cccs2)O3)c1 (configuration not stated)	-24.8% (inactive)	–
COc1cc(/C=C2/CC/C(=C/c3ccc(O)c(OC)c3)C2=O)ccc1O	-11.3% (inactive)	–
N#C/C(=C/c1ccc(N2CCCCC2)o1)c1cccc(F)c1	–	5.17 µM (active)
COC(=O)[C@@H]1Cc2c([nH]c3ccccc23)C(C)(C)N1C(=O)CCl	-14.3% (inactive)	–
C=C(C)CNC(=S)NNC(=O)c1ccco1	4.89% (inactive)	–
CC1CCN(C(=O)C(C)Sc2nc(-c3ccccc3)cc(C(F)(F)F)n2)CC1 (configuration not stated)	1.1% (inactive)	–
Cc1coc(NC(=O)CSc2nc(-c3ccncc3)cc(C(F)(F)F)c2C#N)n1	–	13 µM (active)
CC1(C)COC(Cn2c3ccccc3c3ccccc32)O1 (configuration not stated)	-25.3% (inactive)	–
COc1ccc2oc(=O)c(-c3nc4ccccc4o3)cc2c1	–	20.6 µM (active)
CCOC(=O)C1=C(C)N=c2sc(=Cc3cc(Cl)c(OCC(=O)O)c(Cl)c3)c(=O)n2C1c1cccc(OC)c1 (configuration not stated)	–	19.8 µM (active)
COc1ccc(N=Cc2c(O)n(-c3cccc(C)n3)c(=O)c3ccccc23)c(OC)c1	–	13 µM (active)
N#CC(C#N)=C1C=C2C=C(N3CCOCC3)CCC2CC1 (configuration not stated)	0.0461% (inactive)	–
O=C(CN1c2cccc3cccc(c23)S1(=O)=O)Nc1ccc(S(=O)(=O)N2CCOCC2)cc1	-0.998% (inactive)	–
CC(C)(C)NCC(=Cc1ccccc1)C(=O)c1ccccc1	10% (inactive)	–

SMILES	max response	Potency
CN1/C(=C\C=C(/C#N)C(=O)Nc2ccccc2F)C(C)(C)c2ccccc21	–	20.6 µM (active)
CN(C)c1ccc(/C=C/c2nccc3ccccc23)cc1	–	18.4 µM (active)
CCOc1ccccc1N1CC(c2nc3ccccc3n2Cc2c(C)cc(C)cc2C)CC1=O (configuration not stated)	-7.39% (inactive)	–
COc1cc(/C=C/C(C)=NNc2ccccc2)ccc1O	-28.1% (inactive)	–
Cc1ccc2c(Cl)c(C)c(N3CCCC3)nc2n1	1.73% (inactive)	–
O=C(Nc1ccc(N2CCOCC2)cc1)c1cccc2ccccc12	-29.2% (inactive)	–
CCOc1ccc(Br)cc1C(=O)Nc1ccc(C(=O)NCC(C)C)cc1	-8.08% (inactive)	–
CCNC(=S)N/N=C(\C)c1ccc(N2CCOCC2)cc1	-0.726% (inactive)	–
Cc1cc(-c2ccccc2)c2c3c(c(-c4ccccc4)n2n1)c(=O)n(C)c(=O)n3C	-9.86% (inactive)	–
COc1cc(/C=C/C(=O)c2ccc3c(c2)OCCO3)cc(Br)c1OCC(=O)N(C)C	–	15.8 µM (active)
COc1ccc2nc3ccccc3nc2c1NC(=O)c1ccc(Cl)cc1Cl	–	3.53 µM (active)
COc1ccc(-c2cnc3c(NC=O)cc(-c4cc(OC)c(OC)c(OC)c4)cn23)cc1OC	–	15.8 µM (active)
CCN(CC)c1ccc2cc(-c3nnc(-c4ccccc4)o3)c(=O)oc2c1	–	0.0994 µM (active)
CSc1nsc(/C=C/Nc2ccc(C)cc2)c1C#N	–	15.8 µM (active)
CCCCOc1nc2ccccc2nc1NS(=O)(=O)c1ccc(F)cc1	5.01% (inactive)	–
N#Cc1c(NC(=O)c2ccc([N+](=O)[O-])o2)sc2c1CCC2	-22.4% (inactive)	–
O=S(=O)(Nc1cccc2ncccc12)c1cccs1	-3.96% (inactive)	–
C=C1C(=O)O[C@H]2C1CC[C@@](C)(O)C13C=CC(C)(C21)C1(C3)C(=O)O[C@@H]2C3C(C)=CCC3[C@](C)(O)C[C@H](OC(C)=O)C21 (some centres not stated)	-25.3% (inactive)	–
O=C(N=c1ccn(-c2nc3ccccc3nc2NS(=O)(=O)c2ccc(Cl)cc2)cc1)c1cccs1	–	13 µM (active)

SMILES	max response	Potency
CCc1ccc(C2=NN(S(C)(=O)=O)C(c3cccs3)C2)cc1 (configuration not stated)	–	15.8 µM (active)
COc1ccc(N/C=C2\C(=O)CCc3c2oc2cc(Cl)c(O)c(Cl)c32)cc1	-28.6% (inactive)	–
COc1ccccc1N1C(=O)c2cccc3c(C(=O)O)ccc(c23)C1=O	1.5% (inactive)	–
COCCNC(=S)NN=C1CCCCCC1	2.16% (inactive)	–
COc1cccc(N2CC(O)=C(c3nc4ccccc4s3)C2=N)c1	–	5.59 µM (active)
O=C(C(=O)N1CCN(c2ccccc2Cl)CC1)c1c[nH]c2ccccc12	2.85% (inactive)	–
CCN(Cc1ccccc1)c1ccc(/C=C/c2nccc3ccccc23)cc1	–	20.6 µM (active)
CSCC[C@H](NC(=O)[C@H](Cc1ccccc1)n1c(=O)[nH]c2ccccc2c1=O)C(=O)N1CCC[C@@H]1C(=O)O	1.14% (inactive)	–
O=[N+]([O-])c1cc(Cl)c2cccnc2c1O	3.56% (inactive)	–
CC1(C)CCN2CCC(C)(C)c3c(O)ccc1c32	–	14 µM (active)
CCN(CC)c1ccc2cc(-c3nc(-c4ccc(Cl)cc4Cl)cs3)c(=O)oc2c1	-3.92% (inactive)	–
COc1ccc(C(=O)Nc2cc(C(C)=O)c(/C=C/N(C)C)oc2=O)cc1	–	11.2 µM (active)
Fc1ccc(CNc2nc3ccc(Cl)cc3n3nnnc23)cc1	-20.9% (inactive)	–
COc1ccc(C(=O)c2sc3nc(-c4ccc(C)cc4)cc(C(F)(F)F)c3c2N)cc1	–	8.2 µM (active)
COc1ccc2[nH]c3c(c2c1)CCNC3c1ccc([N+](=O)[O-])o1 (configuration not stated)	–	23.1 µM (active)
N#CC1=C(N)C(C#N)(C#N)[C@H](c2c(F)cccc2F)[C@H]2CC3(CC=C12)OCCO3	–	20.6 µM (active)
COc1ccc(-c2cc(NC=O)c3ncc(-c4ccc(OC)c(OC)c4)n3c2)cc1OC	–	7.04 µM (active)
Cc1ccc(CSc2nc(-c3ccc(C(C)(C)C)cc3)nc3cc(=O)[nH]n23)cc1	-0.911% (inactive)	–
CN(C)c1ccc(/C=C/c2cc(N(C)C)nc3ccccc23)cc1	–	9.2 µM (active)
